# Laboratory results taken from PubChem BioAssay AID2551 (National Center for Advancing Translational Sciences (NCATS), 2010).
# Hit rate of the full screen: of about 310,000 compounds, about 17,000 (5.5%) were called active. About 11% were inconclusive and are not listed. Only a selection was taken, and actives are over-represented in it overall. Values without a mark were called inactive. Calls follow the shape of the dose curve; as a rule, active = well fitted inhibition curve with a large enough effect; inconclusive = small, poorly fitted or top-dose-only effect, or effect the other way; inactive = no such curve, though single readings can be large or run the other way.
# Molecular target: Nuclear receptor ROR-gamma (Mus musculus) (UniProt P51450)
# Assay: qHTS for inhibitors of ROR gamma transcriptional activity; also: nearly all actives have a fitted effect of over 60% in size
# Conditions: Drosophila S2 Gal4-RORgamma UAS-luciferase reporter, 20 h; series mostly up to 53.6 µM; activity change, negative = inhibition: at the top concentration
# Excerpt: NIH Molecular Libraries Probe Production Network [MLPCN] NIH Chemical Genomics Center [NCGC] MLPCN Grant: R03 DA026211-01 Assay Provider: Dan Littman, New York University Assay Overview: The retinoic acid-related orphan receptor (ROR) gamma is a transcription factor that has a central role in the differentiation of Th17 cells, a subset of T helper cells that secrete the inflammatory cytokines IL-17, IL-17F, and IL-22. Th17 cells have been implicated in graft versus host disease, autoimmune disease and asthma. ROR gamma is induced in naive T helper cells in the presence of TGF-beta combined with IL-6, IL-21, or IL-23, and thereafter directs the expression of the Th17 lineage cytokines. To study the mechanism of action of ROR gamma, an insect cell-based assay was screened. This Drosophila Schneider cell line was stably transfected with two vectors: a gene expressing a fusion of the Gal4 DNA binding domain and ROR gamma transactivation domain under the control of the metallothionine promoter and a Photinus luciferase reporter regulated by the Gal4 binding site enhancer, UAS. […] Small molecule inhibitors of ROR gamma activity are detected by a decrease in luciferase reporter activity.
# Assay Protocol Summary: For screening, 600 cells in 4 uL/well were dispensed into white solid 1536-well plates (Grenier) using a solenoid-based dispenser. Following transfer of 23 nL compound or DMSO vehicle by a pin tool, the plates were incubated 1 hr at ambient temperature, and 1 uL/well copper sulfate (700 uM final concentration) was added. The plates were centrifuged 15 s at 1000 RPM and incubated 20 hr at ambient temperature. After addition of 1.5 uL Photinus luciferase detection reagent, the plates were incubated 10 min at ambient temperature and then read by an ViewLux (Perkin Elmer) to detect luminescence. Keywords: NIH Roadmap, MLPCN, MLI, MLSMR, qHTS, NCGC, qHTS, nuclear hormone receptor, retinoic acid-related orphan receptor, ROR gamma
# % is scaled to controls: 0 for no effect and ±100 for the full control effect; potency is read from the fitted curve at half-maximal effect.
# Nuclear receptor ROR-gamma (Mus musculus), sequence (P51450 whole entry, looked up): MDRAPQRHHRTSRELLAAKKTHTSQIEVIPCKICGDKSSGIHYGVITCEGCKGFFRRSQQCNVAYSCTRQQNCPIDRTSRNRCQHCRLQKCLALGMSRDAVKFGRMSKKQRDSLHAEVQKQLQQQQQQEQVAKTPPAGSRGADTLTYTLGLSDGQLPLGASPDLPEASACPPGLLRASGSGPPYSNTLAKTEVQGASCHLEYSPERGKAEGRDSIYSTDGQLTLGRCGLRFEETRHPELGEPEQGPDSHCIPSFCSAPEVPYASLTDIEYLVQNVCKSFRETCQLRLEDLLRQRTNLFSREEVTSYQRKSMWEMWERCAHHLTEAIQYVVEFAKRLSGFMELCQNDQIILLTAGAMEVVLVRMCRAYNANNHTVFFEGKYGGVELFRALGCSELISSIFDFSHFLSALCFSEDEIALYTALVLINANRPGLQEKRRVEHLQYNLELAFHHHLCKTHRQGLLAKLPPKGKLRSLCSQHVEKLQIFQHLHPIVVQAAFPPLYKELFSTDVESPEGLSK
Structure (SMILES),Potency,"activity change, negative = inhibition"
Cc1cc(=O)cc(C)n1-c1ccc(Cl)c(Cl)c1,–,28%
CSc1ccc(NC(=O)/C=C/C(=O)O)cc1,0.0794 µM (active),–
Cc1cccc(N2CCN(c3ccc(NC(=O)/C=C\C(=O)O)cc3)CC2)c1,–,8.37%
CN(C(=O)C1CCN(c2ncnc3c2nc2n3CCCCC2)CC1)C1CCCCC1,–,27.8%
O=C(Nc1ccc(S(=O)(=O)N2CCOCC2)cc1)c1ccc2ncsc2c1,–,-12.2%
CCC(=O)N1CCN(c2ccccc2NC(=O)COc2cccc(C)c2C)CC1,–,-2.84%
CCOc1cc(NC(=S)NCCCOC)c(OCC)cc1NC(=O)c1ccco1,20 µM (active),–
COc1ccc(C(=O)NC2CC2)cc1OC1CCN(Cc2ccc(SC)cc2)CC1,–,-0.679%
C/C(=N/Nc1nc(-c2ccccc2)c(CC(=O)O)s1)c1ccccc1,11.2 µM (active),–
Cc1ccc(OCC(=O)Nc2ccc(N3CCN(C(=O)c4ccco4)CC3)cc2)c(C)c1,–,24.1%
CC(NS(=O)(=O)c1ccccc1)c1n[nH]c(=S)n1-c1ccccc1 (configuration not stated),–,-25.6%
COCC(=O)N1CCc2ccc(NC(=O)c3ccccc3Cl)cc2C1,–,8.09% [at 1.91 µM]
CC(=O)Oc1c2c(c3c(c1CC=C(C)C)O[C@@]14C(=CC5CC1C(C)(C)OC4(C/C=C(\C)C(=O)O)C5=O)C3=O)OC(C)(CCC=C(C)C)C=C2 (some centres not stated),5.62 µM (active),–
Oc1ccccc1C=NC1CCCCC1N=Cc1ccccc1O (configuration not stated),–,-38.2%
CCOC(=O)C(C)Sc1nc2ccccc2c(=O)n1CC1CCCCC1 (configuration not stated),–,13.1%
Cc1ccc(S(=O)(=O)N2CCC(C)CC2)cc1C(=O)NCc1ccccn1,–,20.4%
COc1ccccc1CNc1ccnc(-c2c(C)noc2C)n1,–,9.53%
COc1ccc(C(=O)Cc2cnn(-c3ccccc3)c2)c(O)c1,–,27.6%
COC(=O)c1ccccc1NC(=O)CSc1n[nH]c(-c2ccncc2)n1,–,36.6%
Cc1csc(NC(=O)Nc2ccccc2[N+](=O)[O-])n1,–,-4.77%
Cc1ccc(C(=O)NC(=S)NCc2cccnc2)cc1,–,-1.51%
C=CCn1c(=S)[nH]c2scc(-c3ccco3)c2c1=O,1.58 µM (active),–
COc1ccc(N2C(=O)C3C(C2=O)C(C(=O)c2ccccc2)N2CCCC32)cc1 (configuration not stated),11.2 µM (active),–
CCn1c(=O)n(CC)c2cc(N3CCCC3)c(NC(=O)c3ccccc3Br)cc21,–,2.25%
O=C(CN(c1cc(C(F)(F)F)ccc1Cl)S(=O)(=O)c1ccccc1)NCc1cccnc1,–,22.7%
COc1ccccc1C(=O)N/C(=C/c1ccc2c(c1)OCO2)C(=O)Nc1cccc(C(=O)O)c1,–,5.47%

Structure (SMILES),Potency,"activity change, negative = inhibition"
COC1=C(N2CCOCC2)C(=O)c2ccccc2C1=O,–,4.55%
CN(CCOc1ccc(CC2SC(=O)NC2=O)cc1)c1ccccn1 (configuration not stated),–,15.6%
CCc1ccccc1NC(=O)CSc1nnc(-c2ccncc2)o1,–,-2.45%
O=c1c(O)c(-c2ccc(O)cc2)oc2ccccc12,7.94 µM (active),–
Cc1ccc(F)cc1NC(=O)c1ccc2c(c1)OCO2,inactive,–
O=c1[nH]cnc(O)c1C(c1ccc(F)cc1)c1c(O)nc[nH]c1=O,–,-1.37%
Cc1nc2ccc(NC(=S)N3CCC(C)CC3)cc2nc1C,–,18.1%
Cc1cc(Cl)c2oc(C(=O)NC(C)c3ccncn3)c(C)c2c1 (configuration not stated),–,-22.4%
O=C(N/N=C/c1cccc(Br)c1)c1ccc(N2CCCC2=O)cc1,–,-8.7%
CCOC(=O)/C(=N\Nc1ccccc1[N+](=O)[O-])c1csc(Nc2ccccc2)n1,11.2 µM (active),–
Cc1ccc(C)c(OCCC(=O)OCC(=O)N2CCN(c3ccccc3)CC2)c1,–,22.2%
Cc1ccnc(SCC(N)=O)n1,–,9.61%
Cc1c(C=O)c2ccccc2n1CCOc1ccccc1,–,77.1%
O=C(c1ccc(F)cc1)N1CCCC(C(=O)N2CCCCC2)C1 (configuration not stated),–,1.02%
O=C(CSc1nc(C2CC2)nc2ccccc12)Nc1cccc(O)c1,–,15.2%
O=C(C1CCCN(S(=O)(=O)c2ccccc2)C1)N1CCN(c2ccc(F)cc2)CC1 (configuration not stated),–,16.8%
COc1ccccc1Cn1c(CO)nc2ccccc21,–,-33.8%
CC1CCN(C(=O)/C(=C\c2ccccc2F)NC(=O)c2ccccc2)CC1,–,-3.39%
CCN1CCN(c2sc(S(C)(=O)=O)nc2S(=O)(=O)c2ccc(Cl)cc2)CC1,–,-11.5%
COc1cccc2cc(C(N)=O)/c(=N\NC(=O)c3ccccc3)oc12,7.08 µM (active),–
CCC(C)N(C)C1CCN(C(=S)Nc2ccc(OC)cc2)CC1 (configuration not stated),–,-3.42%
Cc1ccc(SC(C)C(=O)NCc2ccc(F)cc2)cc1 (configuration not stated),–,-34%
CCOc1cc(/C=N/n2cnnc2)c(Br)cc1O,7.08 µM (active),–
Cc1ccc(S(=O)(=O)N(CC(O)CN2C(=O)NC(C)(C)C2=O)c2cccc([N+](=O)[O-])c2)cc1 (configuration not stated),–,0.382%
O=C(Cc1ccc(Br)cc1)N1CCN(c2ccccn2)CC1,–,18.4%
COC(=O)c1ccc2ccccc2c1OC1OC(CO)C(O)C(O)C1NC(C)=O (configuration not stated),–,-4.64%
